Rows were chosen to be rich in hits. Some 2.6% of all compounds tested hit in one or more screens of this group.
PHOSPHO1 block = inhibitors of human PHOSPHO1 phosphatase; AID 1565; 290,000 compounds, 1.1% hits; Q8TCT1; inhibition, % at 13.3 µM; recombinant PHOSPHO1, absorbance phosphatase assay; in the data active means inhibition above about 60%
ABCB6 inh 2 = inhibitors of human ABC transporter ABCB6; K562-ABCB6 porphyrin accumulation, flow cytometry, 1 h; stronger effect = lower value; fluorescence ratio to DMSO, % at 10 µM; 360,000 compounds, 0.19% hits; AID 602162;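 active means fluorescence ratio to DMSO below 75%, the collection mean minus 3 SD; inconclusive means too few cells collected in the well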;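 further: signal is porphyrin accumulated inside mitochondria; lower ratio means ABCB6 inhibition with less porphyrin fluorescence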
Target sequence (Q9NP58 whole entry, looked up): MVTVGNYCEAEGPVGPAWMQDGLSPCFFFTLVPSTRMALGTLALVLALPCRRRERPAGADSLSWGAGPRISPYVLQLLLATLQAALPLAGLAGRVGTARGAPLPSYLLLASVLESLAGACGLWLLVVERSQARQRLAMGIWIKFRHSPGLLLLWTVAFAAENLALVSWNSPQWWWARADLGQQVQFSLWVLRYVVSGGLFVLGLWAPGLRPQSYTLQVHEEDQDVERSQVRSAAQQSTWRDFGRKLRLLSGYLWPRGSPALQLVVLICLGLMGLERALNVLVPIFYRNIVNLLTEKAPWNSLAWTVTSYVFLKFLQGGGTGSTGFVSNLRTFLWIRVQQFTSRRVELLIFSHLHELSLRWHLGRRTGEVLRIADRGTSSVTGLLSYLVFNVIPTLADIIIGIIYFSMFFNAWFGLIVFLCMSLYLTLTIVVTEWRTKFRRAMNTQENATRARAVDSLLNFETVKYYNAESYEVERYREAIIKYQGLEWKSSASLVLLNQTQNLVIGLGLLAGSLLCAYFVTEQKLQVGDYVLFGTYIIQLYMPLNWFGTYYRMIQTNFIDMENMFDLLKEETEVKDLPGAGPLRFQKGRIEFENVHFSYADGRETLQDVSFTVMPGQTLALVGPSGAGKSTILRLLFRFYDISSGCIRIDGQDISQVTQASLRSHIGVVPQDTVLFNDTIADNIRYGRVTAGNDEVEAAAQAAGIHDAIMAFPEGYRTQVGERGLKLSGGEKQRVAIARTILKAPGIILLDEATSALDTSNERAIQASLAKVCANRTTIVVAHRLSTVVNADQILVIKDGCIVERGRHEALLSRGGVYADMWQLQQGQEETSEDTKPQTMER
AI-2 QS mod = modulates the Vibrio harveyi AI-2 quorum sensing system. Vibrio harveyi JMH597 AI-2 luminescence/OD600 ratio, 9 h; stronger effect = lower value; strain lacks LuxN and CqsS sensors; 0 = neutral-control median. activity change, % at 7.5 µM. 300,000 compounds, 0.4% hits. AID 2094; in the data active means activity change below about -75%, passing the limit was not always enough; inconclusive means no clear call, values can overlap the other calls;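 further: luminescence divided by OD600 gain over 9 h not by final OD600 alone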
PABP FP inh = PABP-poly(A) binding inhibition; 290,000 compounds, 1% hits; calls only at 35 µM; PABP-poly(A) RNA binding, fluorescence polarization; P11940;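 further: calls also rest on retests at 20 µM and on dose response follow-up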
eIF4H inh = inhibitors of RNA binding by human eIF4H | Q15056 | eIF4H fluorescence polarization binding assay | 290,000 compounds, 0.94% hits | inhibition, % at 35 µM | AID 2012;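 further: calls also rest on retests at 20 µM and on dose response follow-up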
MLLE-PAM2 inh = blocks PAM2 peptide binding to the PABP1 MLLE domain | P11940 | GST-MLLE / FITC-PAM2 fluorescence polarization | inhibition, % at 20 µM | 360,000 compounds, 0.36% hits | AID 588489; in the data active means inhibition above about 35%, passing the limit was not always enough
Numbers stand for hits; – = inactive; ? = inconclusive; · = no result shown; + = active, no number. Unless noted, how the calls were made is not given here.

SMILES	PHOSPHO1 block	ABCB6 inh 2	AI-2 QS mod	PABP FP inh	eIF4H inh	MLLE-PAM2 inh
Cc1ccc(NC(=O)Cn2c(=S)[nH]c3ccccc32)cc1	62	–	–	–	–	–
Cc1ccc(CN2CCC2(C)C(=O)NC2CCc3ccccc32)cc1 (stereo not given)	·	–	·	·	·	–
COc1cc(OC)cc(C(=O)Nc2ccc(S(=O)(=O)Nc3ncccn3)cc2)c1	–	–	–	–	–	–
CN(C)C(=O)c1ccc(Cc2cn(C)c3ccccc23)nc1	·	–	·	·	·	–
Cc1ccc(-c2cc(NC=O)c3ncc(-c4cnn(C)c4)n3c2)cc1	·	–	·	·	·	–
O=C(NCc1ccc(Cl)nc1)c1ccc2nc([C@@H]3O[C@H](CO)[C@H](O)[C@H](O)[C@H]3O)[nH]c2c1	·	–	·	·	·	–
CCc1cc2c(=O)nc3n(c2s1)Cc1ccccc1/C3=C(/O)c1ccc(F)cc1	–	–	–	+	70.8	–
Cc1sc2nc(SCc3nc4ccccc4[nH]3)n(Cc3ccco3)c(=O)c2c1C	–	–	–	–	–	–
Cc1c(C#N)c(NC(=O)CCl)n(Cc2cccs2)c1C	–	–	–	+	74	–
CCOC(=O)C1(C)CCN1C(=O)c1cccc(C#N)c1 (stereo not given)	·	–	·	·	·	–
Cc1occc1-c1nnc(SCC(=O)c2ccc(F)cc2)n1Cc1ccco1	–	–	–	–	–	–
O=C(CC1SC2=NCCN2C1=O)Nc1ccccc1 (stereo not given)	–	–	–	–	–	–
CCO/C=C1\C(=O)N(CC)c2ccccc21	–	–	–	+	+	–
COC(=O)c1sc(=S)n(-c2cc(F)ccc2F)c1N	–	–	–	–	–	40
Cc1nc2[nH]c(=S)[nH]c(=O)c2nc1C	·	–	·	·	·	42
CN(c1ccccc1)S(=O)(=O)c1cccc(C(=O)OCC(=O)NCCCN2CCCC2=O)c1	–	–	–	+	–	–
CCOC(=O)c1ccc(N2CSC3=C(C#N)C(c4cccs4)CC(=O)N3C2)cc1 (stereo not given)	94	–	–	–	–	–
Cc1ccccc1S(=O)(=O)N(C)C[C@H]1OCc2cn(nn2)CCCC(=O)N([C@H](C)CO)C[C@@H]1C	·	–	·	·	·	–
Cc1cc(C)c(NC(=O)C2CCCN2CCOC(=O)c2cccc([N+](=O)[O-])c2)c(C)c1 (stereo not given)	–	–	–	+	+	–
CN(c1ccccc1)S(=O)(=O)c1cccc(C(=O)NC2CCCCC2)c1	·	–	·	·	·	85
CC(C)c1ccc(S(=O)(=O)N2CCN(CCC(=O)Nc3ccc(N(C)C)cc3)CC2)cc1	83	–	–	–	–	–
COCCNC(=O)C1CCCN(C(=O)COc2ccc(Cl)cc2Cl)CC1 (stereo not given)	·	–	·	·	·	–
O=C(CCS(=O)(=O)c1ccc(Br)cc1)NC1CCCCCC1	–	–	–	–	63.5	–
O=C(Nc1ccc(S(=O)(=O)N2CCCC2)cc1)c1cccs1	60	–	–	–	–	–
COc1ccccc1CNc1nc2cc(-c3ccccc3C)sc2c(=O)n1C	·	–	·	·	·	–
SMILES	PHOSPHO1 block	ABCB6 inh 2	AI-2 QS mod	PABP FP inh	eIF4H inh	MLLE-PAM2 inh
Cc1ccc(S(=O)(=O)NC(=O)C2(C)CCN2C(=O)Cc2ccc(C(C)(C)C)cc2)cc1 (stereo not given)	·	–	·	·	·	–
Nc1ccn(C2C=CC(CO)O2)c(=O)n1 (stereo not given)	·	–	·	·	·	·
Cc1ccccc1NC(=O)CCS(=O)(=O)c1ccc(Br)s1	–	–	–	–	58	–
COc1ccc(/C(O)=C2/C(=O)C(=O)N(CC3CCCO3)C2c2ccc(O)c(OC)c2)cc1 (stereo not given)	–	–	–	+	+	–
Nc1ccn([C@@H]2O[C@H](C(=O)NCC(F)(F)F)[C@@H](O)[C@H]2O)c(=O)n1	·	–	·	·	·	–
CC1(C)CC(Cc2cccc(C(F)(F)F)c2)N(C(=O)OC(C)(C)C)C1 (stereo not given)	·	–	·	·	·	–
Clc1ccc(Cl)c(-c2nn3c(COc4ccccc4)nnc3s2)c1	–	–	–	–	–	–
CNc1nc(-c2ccccc2)cc(C(F)(F)F)c1C#N	–	–	–	+	96.0	–
C=C(C)CSc1nc2nc(C)c(Br)cc2[nH]1	83	–	–	–	–	–
CC(c1ccccc1)N1CCc2[nH]c(=S)[nH]c(=O)c2C1 (stereo not given)	–	–	–	–	–	38.5
CCSC1=NC2(CCCCC2)Nc2sc3c(c21)CCCC3	95.3	–	–	–	–	–
O=C(c1[nH]c(C(F)(F)F)nc1-c1ccccc1)N1CCN(C(=O)C2CCCO2)CC1 (stereo not given)	·	–	·	·	·	–
COc1ccc(-c2csc(Nc3ccccc3)[n+]2Cc2ccccc2)cc1	–	–	–	–	–	–
CC(=O)c1cccc(S(=O)(=O)N2CCN(CCOc3ccccc3)CC2)c1	·	–	·	·	·	44
C/C(=N/NC(=O)CSc1nc2ccccc2s1)c1ccncc1	–	–	–	–	–	–
O=Nc1ccc(NOC(=O)c2ccccc2Br)cc1	–	–	–	–	–	–
CCOC(=O)CC(=O)CSc1nc2c(cc1C#N)CCCCCC2	76	–	–	–	–	–
O=C(/C=C/c1ccc(F)cc1)NC(=S)NNC(=O)c1cnccn1	–	–	–	–	–	–
CCCCc1ccc(-c2csc(/C(C#N)=C/c3ccc(C)o3)n2)cc1	–	–	–	–	–	–
COc1ccc(N2CSC3=C(C#N)C(c4cc(OC)c(OC)cc4OC)CC(=O)N3C2)c(OC)c1 (stereo not given)	93	–	–	–	–	–
CCN(CC)c1ccc(NC(=O)CCS(=O)(=O)c2ccc(Br)cc2)c(C)c1	–	–	–	+	93	–
COc1cc(NC(=O)C2CCCN2S(=O)(=O)c2ccc3c(c2)CC(C)N3C(C)=O)cc(OC)c1 (stereo not given)	–	–	–	–	–	–
COc1cccc(NC(=O)C2(C)CCCN(C(C)C)C2)c1 (stereo not given)	·	–	·	·	·	–
COc1cccc(-c2nc3nc(C)cc(C)n3c2NC2CCCC2)c1	·	–	·	·	·	·
CCOC1=C2[C@H](c3ccc(Cl)cc3)N(S(=O)(=O)c3ccc(C)cc3)C[C@H]2n2c(=O)n(-c3ccccc3)c(=O)n2C1	·	–	·	·	·	–
SMILES	PHOSPHO1 block	ABCB6 inh 2	AI-2 QS mod	PABP FP inh	eIF4H inh	MLLE-PAM2 inh
COc1ccc2c(c1)Cc1sc(NC(C)=O)nc1-2	–	–	–	–	–	37
CCOC(=O)C1(C)CCCN(C(=O)C(c2ccccc2)c2ccccc2)C1 (stereo not given)	·	–	·	·	·	–
CCOC(=O)c1[nH]cc(-c2ccccc2)c1N1CCOCC1	80	–	·	–	–	–
CCOc1cc(/C=C2\C(=O)N(CCC#N)N=C2C)ccc1OCC(N)=O	–	–	–	–	–	–
Oc1c(Cl)cc(Cl)cc1C=Nc1ccc2c(c1)OCCO2	–	–	–	+	16.2	–
COc1ccc(NC(=O)COC(=O)c2c3c(nc4ccccc24)CCCC3)cc1	–	–	–	–	–	–
